Experimental data published in PubChem BioAssay (NCI).
“And” between values parts separate entries of the source, which are not always exact repeats. Equal entries are not always repeated. This is part of a sample that, as a whole, favours compounds with a hit. Of some 83,000 tested, about 20% had one in any assay.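 How to read the values: 0–100, growth inhibition (40 = 60% inhibited); 0, no net growth; -100 to 0, cell death (-40 = 40% of starting cells died; -100 = all dead).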 Unmarked numbers belong to inactive results. The source made the active and inactive calls. The calls were made as follows: active = growth percent below 10; inactive = the rest.

Tests used:
Experiment in all cases: NCI-60 one-dose screen, 48 h (100 = growth as untreated, 0 = no growth, -100 = all killed)
Conditions in all cases: 10 µM unless noted
HCT-15 colon = test system: HCT-15 colon
HT29 colon = test system: HT29 colon
SNB-75 CNS = test system: SNB-75 CNS
SNB-19 CNS = test system: SNB-19 CNS
U251 CNS = test system: U251 CNS
PC-3 prostate = test system: PC-3 prostate
SK-MEL-5 melanoma = test system: SK-MEL-5 melanoma
UACC-62 melanoma = test system: UACC-62 melanoma
LOX IMVI melanoma = test system: LOX IMVI melanoma
SK-MEL-28 melanoma = test system: SK-MEL-28 melanoma

SMILES	growth (HCT-15 colon)	growth (HT29 colon)	growth (SNB-75 CNS)	growth (SNB-19 CNS)	growth (U251 CNS)	growth (PC-3 prostate)	growth (SK-MEL-5 melanoma)	growth (UACC-62 melanoma)	growth (LOX IMVI melanoma)	growth (SK-MEL-28 melanoma)
COc1ccc(C2=C(CN)C(O)NC(=NCC(=O)c3ccc4ccccc4c3)N2)cc1 (stereo not given)	106%	101%	87.2%	104%	102%	104%	108%	101%	95.5%	103%
CCOC(=O)C1=C(C)NC(=O)NC1c1c(Cl)n(-c2ccccc2)c2ccccc12 (stereo not given)	85.8%	80.7%	84.8%	83.9%	89.2%	56.7%	75.4%	68.4%	89.3%	94.1%
O=C(/C=C/c1ccc([N+](=O)[O-])cc1)c1ccccc1	77.2%	50.7%	83.4%	98.5%	80.8%	77.5%	94.5%	94.9%	61.4%	103%
Cc1ccc(NC(=O)c2sc3nc(C)c(C(=O)c4ccccc4)cc3c2N)cc1	83.1%	102%	70.7%	83.3%	88.5%	92.2%	94.1%	79.5%	94.9%	92%
O=C(CCCOc1ccc(Br)cc1)Nc1ncc(Cc2ccc(F)cc2)s1	38.6%	49.1%	55%	76.5%	80.4%	72.9%	68.8%	50.2%	64.6%	76.8%
C=C1C(=O)O[C@H]2[C@H]1CC/C(CNS(=O)(=O)c1ccc3ccccc3c1)=C\CC[C@@]1(C)O[C@@H]21	-78.5% (active)	-78.2% (active)	38.2%	71.9%	48.9%	53.6%	31.8%	-12% (active)	-84.8% (active)	-8.36% (active)
COc1ccc(/C=C(\C#N)c2cc3ccccc3[nH]2)cc1	14%	8.16% (active)	18.6%	39.7%	18.7%	51%	22.2%	31.4%	30.3%	49.5%
Cc1ccc(-c2nc(C#N)c(S(=O)(=O)N(C)C)o2)cc1	19.7%	97.7%	83.7%	98.2%	93.3%	103%	92.5%	97.5%	49.8%	102%
COc1ccc(/C=N/NC(=O)CN2CCN(c3cc4c(cc3F)c(=O)c(C(=O)O)cn4C3CC3)CC2)cc1O	109%	96.1%	106%	94.4%	95.3%	93%	89.8%	97.6%	97.9%	109%
CN(Cc1ccccc1)c1nc(Cl)c(C2CC(c3ccc(F)cc3)=NN2C=O)s1 (stereo not given)	90.4%	95.4%	97.3%	98.1%	97.7%	83.6%	90.4%	79.2%	92.8%	106%
O=C(/C=C/c1ccc(F)cc1)Nc1ncc(Cc2ccc(F)cc2)s1	26.1%	13.7%	23.2%	58.1%	33.6%	31.9%	2.79% (active)	14.1%	9.96% (active)	67%
COc1ccc2c(c1)c(C(=O)c1nc(-c3cn(C)c4ccccc34)no1)cn2C	82.9%	88.8%	108%	92.8%	101%	83.8%	82.2%	76.6%	103%	93.4%
CCN1CCN(CC(=O)Nc2nc3ccc(NCc4ccc(C)cc4)cc3s2)CC1	1.79% (active)	14.5%	91.6%	81.6%	60.2%	56%	40.7%	-57.1% (active)	-42.4% (active)	53.4%
CN(C)CC1(C)Cc2ccsc2C1O (stereo not given)	108% and 105%	104% and 99.1%	110% and 101%	108% and 106%	112% and 103%	98.2% and 100%	110% and 107%	109% and 112%	97.3% and 102%	120% and 126%
O=C(/C=C/C12c3ccccc3C(c3ccccc31)C1C(=O)NC(=O)C12)c1ccncc1 (stereo not given)	4.66% (active)	12.1%	13.7%	14.5%	7.81% (active)	20.8%	27.6%	23.4%	-10.7% (active)	24.7%
OB(O)c1ccsc1-c1nc2ccc3[nH]ncc3c2c2c1CCCC2	31.3%	45.9%	35.2%	76.1%	65.9%	69.4%	57.6%	45.2%	41.1%	72.8%
Cc1c(C(C)(C)O)cn2ncnc(Oc3ccc(NC(=O)Nc4ccc(Cl)c(C(F)(F)F)c4)cc3)c12	36.8%	34.6%	33.8%	30.8%	31.8%	21.5%	56.2%	55.5%	-9.63% (active)	53.1%
N=c1c2c(-c3ccccc3)c(-c3ccccc3)oc2ncn1NC(=O)c1cccnc1	95.6%	104%	105%	96.4%	102%	93.6%	93.4%	104%	95%	119%
CCOC(=O)c1nnn(Cc2cc(=O)oc3c2ccc2ccccc23)c1C	104%	96.7%	91.6%	98.2%	104%	89.2%	101%	98.7%	101%	109%
Cc1ccc(-c2nc3nc(-c4ccc(Br)cc4)nc(N4CCCNCC4)c3o2)cc1	-84.5% (active)	-85.3% (active)	96.2%	-47.3% (active)	-76.6% (active)	-52% (active)	92.6%	101%	-85.1% (active)	103%
CSc1nnc(-c2cc3c([nH]c4ccccc43)c(-c3cccc(O)c3)n2)n1-c1ccc(C)cc1	23.2%	8.92% (active)	30.1%	54.3%	29.4%	25.8%	13.5%	40.1%	29.3%	9.42% (active)
N#CSc1c[nH]c2ccc(/C=C/C(=O)/C=C(/C=C/c3ccc4[nH]cc(SC#N)c4c3)OB(F)F)cc12	-73.7% (active)	-53.6% (active)	18%	38.2%	-27% (active)	-22.5% (active)	9.1% (active)	-43% (active)	-91.4% (active)	-1.41% (active)
N#CC1=C(N)Oc2c(sc3c(Br)cccc23)C1c1ccccn1 (stereo not given)	28.5%	10.6%	61.2%	48.4%	36.5%	40.6%	40.8%	18.3%	38.7%	65.3%
Cc1ccc(-c2nc3nc(-c4ccc(Cl)cc4)nc(N4CCCNCC4)c3o2)cc1	-81.5% (active)	-82.4% (active)	-10.4% (active)	-89.7% (active)	-86.9% (active)	-79.8% (active)	92.8%	95.6%	-83.2% (active)	108%
O=C1N=c2ccccc2=C1c1sc(=S)n(C2CC(=O)N(c3ccc(Cl)cc3)C2=O)c1O (stereo not given)	93.7%	114%	86.1%	102%	104%	86.6%	102%	95.9%	89.5%	109%
CCNC(=S)n1nc(SC)c(C(=O)OCC)c1N	96.3%	102%	89.5%	93.6%	109%	102%	96.1%	81.6%	95.4%	102%
